# In all, about 67,000 compounds went through this assay and about 300 (0.45%) showed an effect of 50% or more. For the sample, strong results were picked, then their nearest neighbours and some compounds at random.
# Biological target: Polyketide synthase Pks13 (Mycobacterium tuberculosis (strain ATCC 25618 / H37Rv)) (UniProt I6X8D2)
# Test: Mycobacterium tuberculosis Polyketide synthase 13 Thioesterase (PKS13)
# Assay type: functional
# Design: scale not given: in the data most compounds retested in dose-response had high values
# Details: 30 µM
# Sequence of Polyketide synthase Pks13 (Mycobacterium tuberculosis (strain ATCC 25618 / H37Rv)) (I6X8D2 whole entry): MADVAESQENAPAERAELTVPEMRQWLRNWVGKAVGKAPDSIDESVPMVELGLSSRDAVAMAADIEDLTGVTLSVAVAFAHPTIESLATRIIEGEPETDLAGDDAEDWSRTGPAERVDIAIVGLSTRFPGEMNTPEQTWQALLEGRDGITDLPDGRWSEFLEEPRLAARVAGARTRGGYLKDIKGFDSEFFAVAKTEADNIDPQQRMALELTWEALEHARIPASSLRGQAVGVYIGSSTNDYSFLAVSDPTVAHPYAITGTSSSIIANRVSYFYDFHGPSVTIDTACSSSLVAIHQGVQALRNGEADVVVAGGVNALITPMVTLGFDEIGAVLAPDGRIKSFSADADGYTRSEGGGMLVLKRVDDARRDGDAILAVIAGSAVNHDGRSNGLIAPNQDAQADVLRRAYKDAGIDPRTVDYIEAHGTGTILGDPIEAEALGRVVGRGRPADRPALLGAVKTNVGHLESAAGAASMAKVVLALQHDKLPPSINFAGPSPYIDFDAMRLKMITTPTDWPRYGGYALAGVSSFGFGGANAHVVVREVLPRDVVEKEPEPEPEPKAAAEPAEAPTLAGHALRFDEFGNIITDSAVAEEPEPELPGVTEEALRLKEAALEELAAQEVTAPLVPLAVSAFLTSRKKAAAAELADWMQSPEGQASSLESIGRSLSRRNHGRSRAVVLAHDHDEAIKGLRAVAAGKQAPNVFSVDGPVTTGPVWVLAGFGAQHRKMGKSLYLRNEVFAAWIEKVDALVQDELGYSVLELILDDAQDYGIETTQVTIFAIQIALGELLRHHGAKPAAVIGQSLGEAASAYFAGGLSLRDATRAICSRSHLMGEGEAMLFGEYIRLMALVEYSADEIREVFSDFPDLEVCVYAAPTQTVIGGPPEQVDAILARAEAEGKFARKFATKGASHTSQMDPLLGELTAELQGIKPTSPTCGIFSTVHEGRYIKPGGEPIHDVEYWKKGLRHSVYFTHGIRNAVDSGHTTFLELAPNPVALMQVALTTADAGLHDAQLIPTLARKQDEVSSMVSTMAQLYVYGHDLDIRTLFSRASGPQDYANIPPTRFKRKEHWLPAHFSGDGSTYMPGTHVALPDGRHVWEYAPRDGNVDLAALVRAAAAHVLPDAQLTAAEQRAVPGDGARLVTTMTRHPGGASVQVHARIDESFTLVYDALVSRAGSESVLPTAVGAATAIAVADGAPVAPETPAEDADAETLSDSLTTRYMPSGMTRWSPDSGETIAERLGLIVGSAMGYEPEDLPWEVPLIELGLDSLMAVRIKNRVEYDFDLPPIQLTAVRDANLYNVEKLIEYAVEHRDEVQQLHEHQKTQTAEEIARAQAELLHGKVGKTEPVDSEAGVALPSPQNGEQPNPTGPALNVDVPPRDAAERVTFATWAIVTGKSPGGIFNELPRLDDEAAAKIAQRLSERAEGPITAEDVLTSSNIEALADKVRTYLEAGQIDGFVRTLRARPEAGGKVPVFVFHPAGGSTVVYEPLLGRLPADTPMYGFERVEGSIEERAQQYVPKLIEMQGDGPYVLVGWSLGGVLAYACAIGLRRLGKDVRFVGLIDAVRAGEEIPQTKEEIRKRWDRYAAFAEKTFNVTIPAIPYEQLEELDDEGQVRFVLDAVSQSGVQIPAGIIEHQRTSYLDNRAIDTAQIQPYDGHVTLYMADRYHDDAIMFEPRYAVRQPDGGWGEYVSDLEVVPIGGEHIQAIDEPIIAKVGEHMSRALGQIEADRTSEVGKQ
row,Structure (SMILES),Percent Effect
1,COC(=O)CNC(=O)c1sc(-c2ccc(Cl)s2)nc1C,51.9%
2,Cn1cc(CN2CC[C@@H]3[C@@H]2CCN3Cc2ccc3c(c2)OCO3)cn1,-41.2%
3,CC(=O)N1CCC(c2cc(C(F)(F)F)nc3nccn23)CC1,57.5%
4,CN1CCC(NC(=O)c2cc(Br)cc(Cl)c2O)C1=O (stereo not drawn),11.6%
5,Cc1cc(C(=O)N2CC[C@H]3[C@H](C[C@@H](CN4CCCC4)N3C)C2)c(C)o1,-16.7%
6,CC(NC(=O)Nc1cccnc1N1CCCC1)c1nncn1C (stereo not drawn),56%
7,Cn1ccc(C(=O)N2C[C@@H]3CN(CC4CC4)CCO[C@@H]3C2)n1,-15.9%
8,COc1ccc(CC(C)Nc2cccc(F)c2)cc1 (stereo not drawn),8.52%
9,c1cc(CN2C[C@@H]3OCCN(CC4CCCO4)[C@@H]3C2)cs1 (stereo partly drawn),-16.8%
10,O=C(c1ccccc1)N1C[C@@H]2CC[C@H](C1)N(S(=O)(=O)c1cccnc1)C2,-34.5%
11,O=C(O)c1ccc2ccc(N3CCN(CC4CC4)CC3)n2c1,9.49%
12,Cc1nc(-c2ccc(Cl)s2)sc1C(=O)O,11.9%
13,c1cncc(OC[C@@]23CCO[C@@H]2CCN(Cc2cccs2)C3)c1,12.4%
14,Cc1noc([C@]23COC[C@H]2CN(S(=O)(=O)C2CC2)C3)n1,-31.1%
15,O=C(NCc1ccc2c(c1)OCCO2)N1CCC(CO)CC1,52.7%
16,CN1CCc2ccc(NCc3cscn3)cc2C1=O,-2.18%
17,CNC(=O)c1cc2c(nc1NCC(C)C)CCN(CC1CC1)CC2,51.6%
18,CCS(=O)(=O)N1C[C@H]2CN(Cc3ccc(OC)cc3)C(=O)[C@H]2C1,-7.48%
19,CN1CCS(=O)(=O)[C@@H]2CCN(C(=O)CC(C)(C)C)CC[C@@H]21,-26%
20,COC(=O)c1ccc(NC2CCN(CC(F)(F)F)C2=O)cc1C (stereo not drawn),62.3%
21,CCCn1ncc(CN2C[C@@H]3CCCN3C[C@@H]2Cc2ccccc2)c1C,21.5%
22,CC(C)(C)OC(=O)N1CCCCC1C(=O)NCc1cc[nH]n1 (stereo not drawn),-18.2%
23,CCc1nc(N2CCCC(CO)(CCOC)C2)ncc1C (stereo not drawn),-19.2%

row,Structure (SMILES),Percent Effect
1,Cc1nnc([C@H]2CC[C@@H]3[C@@H](CCN3CC3CCOCC3)O2)o1,-25.5%
2,CC(C)c1cc(CN2CCC(CC(=O)O)CC2)no1,60.1%
3,CN(C)[C@@H]1CN(C(=O)Cc2cccs2)[C@@H]2CCCO[C@H]12,-8.31%
4,CN(C)CCN1CCC(CNCc2c[nH]nc2C(C)(C)C)CC1,-14.5%
5,c1ccc2c(c1)CN(c1ncnc3c1CCNC3)CCO2,-34%
6,Cc1cccc(CN2CC[C@H]3[C@H]2CCN3C(=O)c2cnn(C)c2)n1,3.27%
7,COc1cccc(-c2noc(-c3ccc(NCC(C)O)nc3)n2)c1OC (stereo not drawn),30.5%
8,CCOCCC(=O)N1C[C@H]2CC[C@@H]1CN(c1ncccn1)C2,-26.3%
9,Oc1cccc(CN2C[C@H]3CC[C@@H]2CN(Cc2ccc(F)cc2)C3)c1,-36.6%
10,CC(C)(C)CCNc1nccc(-c2c[nH][nH]c2=O)n1,22.8%
11,O=C(N[C@H]1CN(Cc2cccs2)[C@@H]2CCCO[C@H]12)c1cccnc1,-28.5%
12,O=C(CSCC1CC1)N1C[C@@H]2CC[C@H](C1)N(Cc1ccccn1)C2=O,-35%
13,NC(=O)C1CCN(C(=O)NCc2ccc3c(c2)OCCO3)CC1,-21.9%
14,Cc1cnn(CC2CN(Cc3nnc(C(C)C)o3)CCO2)c1 (stereo not drawn),-12.6%
15,O=S(=O)(Nc1cnc(N2CCOCC2)nc1)c1ccc(C(F)(F)F)cc1,-20.2%
16,Cc1ccc(CS(=O)(=O)N2CC[C@H]3[C@H]2CCN3C)cc1,37.1%
17,O=c1[nH]c(NCCO)nc2c1C1(CCCC1)Cc1ccccc1-2,12.1%
18,Cn1cc(CN2CCO[C@@H]3CN(C4CCCC4)C[C@@H]3C2)cn1,-3.52%
19,COC(=O)CNC(=O)c1nc(-c2ccccc2OC)c2cnccn12,118%
20,O=c1c(-c2ccnc(N3CCC[C@H]3CO)n2)cnc2sccn12,47.6%
21,CC(C)CN1CC[C@@H]2[C@@H]1CCN2C(=O)N(C)C,-18.3%
22,CCOc1ccc(NS(=O)(=O)c2cc(C)c(C(=O)O)s2)c(C)c1,-32.6%
23,Cc1ccc(-c2noc(CC[C@@H]3CCCN4CCCC[C@H]34)n2)nn1,-24.6%

row,Structure (SMILES),Percent Effect
1,NS(=O)(=O)Cc1ccc(CNc2cncc(-n3cccn3)n2)cc1,133%
2,COc1ccc(CCC(C)Nc2cccc(SC)c2)cc1 (stereo not drawn),65.2%
3,CCOc1ccc(-c2ccc3c(c2)OCO3)cc1C(N)=O,-15.1%
4,CSc1ncccc1C(=O)N1C[C@H]2CC[C@@H]1CN(c1cnccn1)C2,-2.08%
5,Cc1nc(CCNC(=O)NC(C)c2ccc3c(c2)OCCO3)cs1 (stereo not drawn),-9.04%
6,O=C(NCCCO)C1(N2CCCCC2)Cc2ccccc2C1,-29.6%
7,COCCCN1C(=O)CC[C@H]2CN(Cc3ccc4occc4c3)CC[C@H]21,-8.86%
8,O=C([C@H]1CC[C@@H]2[C@@H](CCN2C2CCOCC2)O1)N1CCOCC1,5.19%
9,Cc1nnc([C@@H]2CC[C@@H]3[C@@H](CCN3S(=O)(=O)c3cccnc3)O2)o1,-18.5%
10,CCCc1ccc(CN2CCN(C(=O)CC(C)C)[C@@H]3CS(=O)(=O)C[C@@H]32)o1,-12.9%
11,CN(C)C(=O)CO[C@H]1CN(Cc2ccsc2)[C@@H]2COC[C@H]12,-4.76%
12,COC(=O)CNC(=O)c1cn(-c2ccccn2)c(=O)c2ccccc12,41.4%
13,Cc1nc(C)c(CNC(=O)N2CCN(c3ccc(Cl)cn3)CC2)s1,14.6%
14,c1ccc2c(c1)CN(c1ncnc3sc4c(c13)CCNC4)CCO2,63%
15,Cc1cnc(N2CCC(c3ccncc3)CC2)nc1-c1ccnn1C,-33.3%
16,COc1ccc2c(C(=O)N(C)C)cc(-c3cnc(N)nc3)nc2c1,75.3%
17,c1cnc(N2CCO[C@H]3CN(CC4CCOC4)C[C@H]32)cn1 (stereo partly drawn),-2.77%
18,COC(=O)c1sc2cccc(F)c2c1CNC(=O)C1CC1,1.9%
19,Cc1ccccc1CN1CC[C@H]2C[C@H](C(=O)N(C)C)O[C@H]2C1,-13.3%
20,CSCC(=O)N1C[C@H]2CC[C@@H]1CN(C1Cc3ccccc3C1)C2,-8.9%
21,Cn1cc(-c2cc(C(F)F)n3nc(CCC(=O)O)nc3n2)cn1,51.2%
22,CCOc1c(Br)cc(/C=C/c2ncc(C(=O)O)s2)cc1OC,-5.74%
23,c1ccc(CCCN2CC[C@H](c3nnc(-c4cccnc4)o3)C2)cc1,-20%

row,Structure (SMILES),Percent Effect
1,COc1ccccc1-n1c(C)cc(CNC(=O)NC(C)C)c1C,0.233%
2,COc1ccc(C2Nc3ccccc3NC3=C2C(=O)NC3)cc1OC (stereo not drawn),-7.87%
3,Cn1cc(I)c(C(=O)NCCCn2cc(Br)cn2)n1,55%
4,O=C(O)c1c(-c2cncnc2)ncc2c1CCN(CC1CCOC1)C2 (stereo not drawn),-5.14%
5,Cc1ncsc1C(=O)OCC1CCN(c2ccccc2)C1 (stereo not drawn),30.2%
6,COCCc1noc(-c2cn(Cc3ccccc3C)nn2)n1,-13.8%
7,COc1ncc(-c2cc(-c3ccn(C)c3)nc(N)c2C#N)cn1,9.8%
8,CN(C(=O)c1ccc(-n2ncc(C#N)c2N)cc1)C1CCCC1,-1.63%
9,Cn1cnc(-c2nc(C(=O)NC3CC3)c3ccccn23)c1,113%
10,CCN1CCc2cc(C(=O)N(C)C)c(NCC3CC3)nc2CC1,-12.5%
11,CNC(=O)[C@H]1C[C@@H]2CCN(CCc3ccccc3)C[C@@H]2O1,-653%
12,Cn1ccnc1CN1CCN(Cc2ccncc2)[C@@H]2CS(=O)(=O)C[C@@H]21,-14%
13,CN1CCCC1c1cccc(Cc2ccccc2F)n1 (stereo not drawn),-56.2%
14,Cc1cc(NCc2cccc(C#N)c2)ccc1C(N)=O,-10.5%
15,CC(=O)c1ccc(N2CCCC(CO)(CCOc3ccccc3)C2)nc1 (stereo not drawn),15.6%
16,COCCCN1CCN([C@@H]2c3ccccc3C3(CCNCC3)[C@H]2O)CC1,-9.22%
17,CCNc1nc(-c2cccnc2)c(-c2ccnc(NCCO)n2)s1,37.6%
18,Cc1ncc2c(n1)CN(CCCc1nc3ccccc3o1)CC2,94.6%
19,Cc1ccc(N2CC[C@@H]3CN(Cc4cc[nH]n4)C[C@@H]3C2)nn1,3.96%
20,CC(C)c1cc(N2CCC(N)CC2)n2nccc2n1,61.4%
21,O=C1CC(c2ccc(F)cc2)c2snc(C(=O)O)c2N1 (stereo not drawn),-1.41%
22,Cc1nnc(N2C[C@H](OCCCn3cccn3)[C@H]3OCCC[C@H]32)s1,-20.4%
23,Cn1ccnc1CN1CCN2C[C@H](Oc3cccc(F)c3)C[C@H]2C1,23.6%

row,Structure (SMILES),Percent Effect
1,CC(C)NC(=O)[C@@H]1CN(C(=O)C2CC2)C[C@]12Cc1ccccc1C(=O)N2,52.6%
2,Cc1ccc(-c2ncc(C(=O)NCCNc3ncccn3)s2)c(C)c1,70.6%
3,CO[C@@H]1CCN(Cc2cnn(C)c2)[C@@H]2CN(Cc3ccco3)C[C@@H]21,-33%
4,O=C(O)[C@]12CCCN(Cc3ccccn3)[C@@H]1CCN(c1cnccn1)C2,95.4%
5,O=C(O)c1cn(-c2ccccn2)c(=O)c2ccccc12,57%
6,CN1CC[C@H]2CN(C(=O)c3csc(Cc4ccccc4)n3)C[C@H]21,-37.9%
7,O[C@]12CCNC[C@H]1CN(c1ccnc3ccccc13)CC2,-11.7%
8,Cc1nn(C)c2c(=O)n(CC(=O)NC3CCCCC3)ccc12,-9.58%
9,O=S1(=O)C[C@@H]2[C@H](C1)N(Cc1ncc[nH]1)CCN2Cc1cccnc1,-6.48%
10,Cc1csc2ncc(-c3ccnc(N4CCN(C)CC4)n3)c(=O)n12,-27.4%
11,Cc1ccnn1-c1ccc(C(=O)N2CCN(c3cnccn3)CC2)cc1,1.07%
12,CCn1cc(-c2cc(C(F)F)n3nc(CCC(=O)O)nc3n2)cn1,32.3%
13,CN1CCC(NC(=O)c2cc(F)cc(Cl)c2O)C1=O (stereo not drawn),54%
14,CCc1cccc(NS(=O)(=O)c2cc(C)c(C(=O)O)s2)c1,56.8%
15,O=C(C1CCCCC1)N1C[C@H]2CNC[C@H]2C1,-22.2%
16,COCC1CCN(C(=O)c2cc(-c3ccco3)nc3c(Cl)cccc23)C1 (stereo not drawn),66.3%
17,CNC(=O)c1cc2c(nc1NCC(C)C)CCN(c1ncccn1)CC2,16.7%
18,CC(C1CC1)N(C)C(=O)c1cnc(-c2ccc3c(c2)OCO3)s1 (stereo not drawn),-13%
19,O=C(CC(F)(F)F)N1C[C@H]2CN(CC3CC3)C(=O)[C@H]2C1,-30.7%
20,O=C(c1cn2ccsc2n1)N1CCN(CC2CC2)[C@@H]2CS(=O)(=O)C[C@@H]21,-4.84%
21,O=C(c1cnn(-c2ccccc2)c1)N1CCN(c2cnccn2)CC1,-16.8%
